This is an account of results in ChEMBL document CHEMBL3988442, “University of Dundee, Small-Polar-MMV Screening Library” (2021).

For some assays here: Potency and affinity values are given separately. Some results are limits rather than exact numbers.

Experiment [1] has as its target T1, Methionyl-tRNA synthetase, putative (Leishmania donovani (strain BPK282A1)) (UniProt E9BF75).
T1 sequence (whole entry): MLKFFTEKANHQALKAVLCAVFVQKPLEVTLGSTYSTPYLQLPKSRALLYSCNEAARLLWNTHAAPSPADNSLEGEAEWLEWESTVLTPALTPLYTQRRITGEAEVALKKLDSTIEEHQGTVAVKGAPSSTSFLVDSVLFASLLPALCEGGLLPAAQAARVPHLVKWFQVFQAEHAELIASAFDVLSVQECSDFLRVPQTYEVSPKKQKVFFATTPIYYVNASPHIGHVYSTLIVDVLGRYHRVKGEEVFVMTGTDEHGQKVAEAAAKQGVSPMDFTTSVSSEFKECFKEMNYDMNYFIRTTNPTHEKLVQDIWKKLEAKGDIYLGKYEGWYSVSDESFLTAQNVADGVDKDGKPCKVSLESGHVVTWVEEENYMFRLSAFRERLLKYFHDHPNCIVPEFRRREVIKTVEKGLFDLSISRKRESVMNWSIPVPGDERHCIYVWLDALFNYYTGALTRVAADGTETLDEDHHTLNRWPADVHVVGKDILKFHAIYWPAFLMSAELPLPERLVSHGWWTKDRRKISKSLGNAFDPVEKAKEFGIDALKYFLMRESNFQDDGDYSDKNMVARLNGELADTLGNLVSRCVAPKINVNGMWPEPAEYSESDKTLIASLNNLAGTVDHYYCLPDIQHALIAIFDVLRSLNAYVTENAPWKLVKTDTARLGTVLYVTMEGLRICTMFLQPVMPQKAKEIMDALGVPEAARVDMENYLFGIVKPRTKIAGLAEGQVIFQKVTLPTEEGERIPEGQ
Nature of the experiment: Leishmania donovani Methionine tRNA synthetase (LdMetRS):v7. Dose response assay. The experiment is classed as functional. Further details: conc 80 nM, time 150 minutes.

In experiment [2] the target is Protein translocase subunit SecA (Escherichia coli (strain K12)) (UniProt P10408). Nature of the experiment: Assay to Identify E. coli SecA ATPase Inhibitors. Further details: scale not given: direction of the effect not stated beside the values. The note with it: 30 µM. It counts as functional.
In experiment [3] the target is T2, Ubiquitin-activating enzyme e1, putative (Leishmania donovani (strain BPK282A1)) (UniProt E9BSI1).
T2 sequence (whole entry): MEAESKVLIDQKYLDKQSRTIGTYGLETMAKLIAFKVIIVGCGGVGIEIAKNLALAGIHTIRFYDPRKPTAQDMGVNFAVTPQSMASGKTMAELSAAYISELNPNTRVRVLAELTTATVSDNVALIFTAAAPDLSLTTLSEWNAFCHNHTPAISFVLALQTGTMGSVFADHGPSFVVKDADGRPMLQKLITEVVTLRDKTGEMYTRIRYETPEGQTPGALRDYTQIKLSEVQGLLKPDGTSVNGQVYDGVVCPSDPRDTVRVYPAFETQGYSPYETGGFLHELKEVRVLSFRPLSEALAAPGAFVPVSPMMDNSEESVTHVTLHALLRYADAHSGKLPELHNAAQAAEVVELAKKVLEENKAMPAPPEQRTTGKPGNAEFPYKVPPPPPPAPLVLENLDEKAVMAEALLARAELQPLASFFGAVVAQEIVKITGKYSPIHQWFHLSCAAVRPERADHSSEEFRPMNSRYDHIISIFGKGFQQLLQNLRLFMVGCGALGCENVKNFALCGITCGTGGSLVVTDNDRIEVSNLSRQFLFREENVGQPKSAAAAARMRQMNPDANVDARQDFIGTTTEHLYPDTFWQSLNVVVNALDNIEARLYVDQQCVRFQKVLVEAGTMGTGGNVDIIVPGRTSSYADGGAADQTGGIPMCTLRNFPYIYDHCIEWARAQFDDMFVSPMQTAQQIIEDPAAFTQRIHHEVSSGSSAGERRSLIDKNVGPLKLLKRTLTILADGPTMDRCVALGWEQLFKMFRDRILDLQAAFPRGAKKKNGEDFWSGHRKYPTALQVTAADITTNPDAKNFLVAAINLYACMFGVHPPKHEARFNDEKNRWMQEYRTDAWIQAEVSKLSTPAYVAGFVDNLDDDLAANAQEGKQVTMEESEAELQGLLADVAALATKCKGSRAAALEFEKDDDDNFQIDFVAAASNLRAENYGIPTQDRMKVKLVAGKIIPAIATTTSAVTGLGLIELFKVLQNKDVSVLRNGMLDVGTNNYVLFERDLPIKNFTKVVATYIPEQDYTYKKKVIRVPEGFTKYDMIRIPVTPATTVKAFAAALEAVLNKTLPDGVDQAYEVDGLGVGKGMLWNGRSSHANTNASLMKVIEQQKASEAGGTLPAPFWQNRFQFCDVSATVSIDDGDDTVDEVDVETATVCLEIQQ
Kind of experiment: Leishmania donovani Ubiquitin Activating Enzyme (LdE1). It counts as functional. Further details: scale not given: direction of the effect not stated beside the values. The note with it: 30 µM.

Experiment [4] addresses AMP-activated protein kinase, AMPK (Homo sapiens) (UniProt P54646+O43741+P54619+Q9UGJ0+Q9Y478+Q13131+Q9UGI9). Kind of experiment: AMP-dependent Kinase enzyme assay. An in vitro enzyme assay that detects ADP turnover that is directly proportional to AMPK activity. This uses naive AMPK that is activated during the assay with MK-8722. It counts as functional. The note with it: 30 µM. On the set-up: scale not given: direction of the effect not stated beside the values.

The target of experiment [5] is Sialic acid-binding Ig-like lectin 9 (Homo sapiens) (UniProt Q9Y336). Nature of the experiment: Hs-Siglec9 ALPHAscreen SOP 20170721. Further details: scale not given: direction of the effect not stated beside the values. The note with it: 10 µM. A general note: Alpha assays give light when donor and acceptor beads are brought close together.
For a further experiment, the system named is Trypanosoma cruzi. Kind of experiment: Trypanosoma cruzi phosphomannomutase and mannose-1-phosphate guanylyltransferase assay. It counts as functional. Further details: scale not given: direction of the effect not stated beside the values. The note with it: 10 µM.
In experiment [6] the target is T3, Arginase-2, mitochondrial (Homo sapiens) (UniProt P78540).
T3 sequence (whole entry): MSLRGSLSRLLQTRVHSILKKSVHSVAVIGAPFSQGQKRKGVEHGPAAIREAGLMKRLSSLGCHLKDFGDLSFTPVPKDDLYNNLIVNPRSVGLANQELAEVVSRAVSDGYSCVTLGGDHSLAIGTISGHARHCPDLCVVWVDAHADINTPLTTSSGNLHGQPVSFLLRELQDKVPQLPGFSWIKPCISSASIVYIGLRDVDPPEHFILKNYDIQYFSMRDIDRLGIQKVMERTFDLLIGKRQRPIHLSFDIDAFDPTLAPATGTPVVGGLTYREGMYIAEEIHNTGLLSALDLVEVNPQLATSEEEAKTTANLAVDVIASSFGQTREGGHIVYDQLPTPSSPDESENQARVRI
Nature of the experiment: in vitro enzyme assay to detect the production of urea directly proportional to the activity of Arginase II. Further details: scale not given: in the data most compounds retested in dose-response had high values. It counts as functional. The following applies: 33.3 µM.

Experiment [7] deals with T4, Proteasome subunit beta (Trypanosoma cruzi) (UniProt O96673).
T4 sequence (whole entry): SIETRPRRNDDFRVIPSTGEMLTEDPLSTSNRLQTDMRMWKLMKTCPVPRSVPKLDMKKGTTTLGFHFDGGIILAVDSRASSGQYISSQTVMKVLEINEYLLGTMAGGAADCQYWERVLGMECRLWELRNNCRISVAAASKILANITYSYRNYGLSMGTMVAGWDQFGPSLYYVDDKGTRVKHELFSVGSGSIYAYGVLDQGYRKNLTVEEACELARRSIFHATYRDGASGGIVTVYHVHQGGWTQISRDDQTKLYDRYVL
Nature of the experiment: Trypanosoma cruzi proteasome chymotrypsin-like activity (TcProtChymo) assay. It counts as functional. Further details: scale not given: in the data most compounds retested in dose-response had high values. The note with it: 9.37 µM.

A further experiment is filed under the species Homo sapiens. Nature of the experiment: To identify inhibition of the IFN signalling (Jak-Stat) pathway via expression of an eGFP reporter gene under the control of an IFN-stimulated response element (ISRE) containing MxA promoter. It counts as functional. Further details: scale not given: direction of the effect not stated beside the values. The following applies: 30 µM. For orientation: In a reporter assay the amount or activity of a reporter protein is the signal.

The target of experiment [8] is T5, Tyrosyl-tRNA synthetase, putative (Trypanosoma cruzi (strain CL Brener)) (UniProt Q4DSP6).
T5 sequence (whole entry): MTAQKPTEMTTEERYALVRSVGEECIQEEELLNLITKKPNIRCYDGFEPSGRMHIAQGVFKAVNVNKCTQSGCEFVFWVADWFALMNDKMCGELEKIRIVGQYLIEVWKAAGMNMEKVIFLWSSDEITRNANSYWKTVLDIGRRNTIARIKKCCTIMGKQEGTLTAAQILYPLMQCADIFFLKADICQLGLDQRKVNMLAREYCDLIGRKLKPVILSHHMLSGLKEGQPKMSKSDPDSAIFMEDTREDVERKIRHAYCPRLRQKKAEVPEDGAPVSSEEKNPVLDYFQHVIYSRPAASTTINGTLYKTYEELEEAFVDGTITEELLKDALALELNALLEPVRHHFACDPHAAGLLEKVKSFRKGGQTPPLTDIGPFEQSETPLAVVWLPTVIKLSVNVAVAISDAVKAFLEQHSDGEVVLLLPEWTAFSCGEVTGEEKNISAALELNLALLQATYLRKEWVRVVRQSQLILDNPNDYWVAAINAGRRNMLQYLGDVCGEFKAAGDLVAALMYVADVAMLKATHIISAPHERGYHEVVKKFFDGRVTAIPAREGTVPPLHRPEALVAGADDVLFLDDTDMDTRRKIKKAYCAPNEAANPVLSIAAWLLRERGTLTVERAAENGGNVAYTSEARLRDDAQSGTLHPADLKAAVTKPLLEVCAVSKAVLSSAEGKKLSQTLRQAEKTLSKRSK
Kind of experiment: Trypanosoma cruzi tyrosyl tRNA synthetase (TcYRS) _High Tyrosine SOP. The experiment is classed as functional. The following applies: 30 µM. Further details: scale not given: in the data most compounds retested in dose-response had high values.

The target in experiment [9] is T5, Tyrosyl-tRNA synthetase, putative (Trypanosoma cruzi (strain CL Brener)). Kind of experiment: Trypanosoma cruzi tyrosyl tRNA synthetase (TcYRS) SOP. The experiment is classed as functional. Further details: scale not given: direction of the effect not stated beside the values. The following applies: 30 µM.
In experiment [10] the target is Chromo domain-containing protein 1 (Saccharomyces cerevisiae (strain ATCC 204508 / S288c) (Baker's yeast)) (UniProt P32657). Kind of experiment: ScCHD-1 Enzyme Inhibition Assay. It counts as functional. On the set-up: scale not given: in the data most compounds retested in dose-response had high values. The note with it: 30 µM.
Chain of Chromo domain-containing protein 1 (Saccharomyces cerevisiae (strain ATCC 204508 / S288c) (Baker's yeast)) (P32657 whole entry, the tested form may be a part): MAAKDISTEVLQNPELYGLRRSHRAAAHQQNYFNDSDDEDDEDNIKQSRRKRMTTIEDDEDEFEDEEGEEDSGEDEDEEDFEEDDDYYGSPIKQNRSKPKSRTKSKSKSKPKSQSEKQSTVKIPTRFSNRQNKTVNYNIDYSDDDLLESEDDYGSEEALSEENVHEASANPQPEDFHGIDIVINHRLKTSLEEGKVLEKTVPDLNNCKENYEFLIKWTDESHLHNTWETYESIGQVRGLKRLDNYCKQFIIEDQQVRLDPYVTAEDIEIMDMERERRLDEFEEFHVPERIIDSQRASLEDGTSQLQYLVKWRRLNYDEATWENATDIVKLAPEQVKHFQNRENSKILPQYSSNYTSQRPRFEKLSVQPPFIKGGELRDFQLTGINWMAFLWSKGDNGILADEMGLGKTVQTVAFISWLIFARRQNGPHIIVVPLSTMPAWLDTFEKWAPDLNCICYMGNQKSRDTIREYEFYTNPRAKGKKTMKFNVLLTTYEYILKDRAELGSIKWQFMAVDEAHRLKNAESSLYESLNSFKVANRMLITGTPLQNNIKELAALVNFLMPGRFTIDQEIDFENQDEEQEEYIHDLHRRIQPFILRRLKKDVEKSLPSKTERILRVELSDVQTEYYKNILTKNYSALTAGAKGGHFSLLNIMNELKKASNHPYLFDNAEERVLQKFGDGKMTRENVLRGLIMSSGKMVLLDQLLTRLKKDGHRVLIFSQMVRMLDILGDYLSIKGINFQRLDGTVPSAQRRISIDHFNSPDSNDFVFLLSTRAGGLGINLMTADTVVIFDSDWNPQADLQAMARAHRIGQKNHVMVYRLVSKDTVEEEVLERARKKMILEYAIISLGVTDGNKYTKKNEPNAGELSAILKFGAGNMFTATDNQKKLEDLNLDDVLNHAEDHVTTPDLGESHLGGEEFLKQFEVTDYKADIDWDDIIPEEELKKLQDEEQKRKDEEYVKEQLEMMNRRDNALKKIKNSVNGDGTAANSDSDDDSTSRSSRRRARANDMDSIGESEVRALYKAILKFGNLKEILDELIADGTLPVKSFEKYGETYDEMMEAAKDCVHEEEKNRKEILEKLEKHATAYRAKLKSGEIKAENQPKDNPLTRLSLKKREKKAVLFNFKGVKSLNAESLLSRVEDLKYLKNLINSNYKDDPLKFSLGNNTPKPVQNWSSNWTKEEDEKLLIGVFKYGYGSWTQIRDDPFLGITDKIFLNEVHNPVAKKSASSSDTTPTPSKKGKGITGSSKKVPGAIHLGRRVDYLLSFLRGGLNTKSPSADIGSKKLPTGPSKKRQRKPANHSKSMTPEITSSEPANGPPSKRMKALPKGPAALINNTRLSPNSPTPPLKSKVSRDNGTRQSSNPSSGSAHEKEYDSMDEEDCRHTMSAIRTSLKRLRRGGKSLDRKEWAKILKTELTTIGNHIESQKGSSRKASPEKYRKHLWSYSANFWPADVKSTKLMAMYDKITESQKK

Chain of Protein translocase subunit SecA (Escherichia coli (strain K12)) (P10408 whole entry): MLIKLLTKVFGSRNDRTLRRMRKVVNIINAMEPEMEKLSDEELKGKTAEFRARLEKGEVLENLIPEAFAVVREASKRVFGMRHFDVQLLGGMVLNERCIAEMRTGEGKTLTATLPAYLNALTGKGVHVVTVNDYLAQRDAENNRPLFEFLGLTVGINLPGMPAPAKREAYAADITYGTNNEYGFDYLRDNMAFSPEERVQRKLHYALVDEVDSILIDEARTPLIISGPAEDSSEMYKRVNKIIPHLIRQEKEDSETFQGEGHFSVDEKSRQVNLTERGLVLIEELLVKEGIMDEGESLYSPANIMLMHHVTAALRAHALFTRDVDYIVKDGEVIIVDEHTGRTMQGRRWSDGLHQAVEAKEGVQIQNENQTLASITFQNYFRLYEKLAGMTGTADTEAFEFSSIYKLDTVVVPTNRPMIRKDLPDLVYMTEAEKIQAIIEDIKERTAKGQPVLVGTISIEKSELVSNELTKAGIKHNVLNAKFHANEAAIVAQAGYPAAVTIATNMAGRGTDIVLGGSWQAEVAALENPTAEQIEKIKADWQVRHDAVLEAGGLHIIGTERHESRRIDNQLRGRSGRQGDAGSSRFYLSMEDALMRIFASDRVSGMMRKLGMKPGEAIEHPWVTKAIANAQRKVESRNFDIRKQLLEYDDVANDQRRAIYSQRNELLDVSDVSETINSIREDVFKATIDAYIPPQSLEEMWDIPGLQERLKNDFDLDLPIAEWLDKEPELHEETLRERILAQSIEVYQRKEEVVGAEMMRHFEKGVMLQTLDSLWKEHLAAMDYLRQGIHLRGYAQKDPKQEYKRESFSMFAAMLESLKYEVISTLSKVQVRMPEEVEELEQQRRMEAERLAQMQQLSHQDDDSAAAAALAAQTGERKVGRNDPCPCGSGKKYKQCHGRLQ
Chain of Sialic acid-binding Ig-like lectin 9 (Homo sapiens) (Q9Y336 whole entry): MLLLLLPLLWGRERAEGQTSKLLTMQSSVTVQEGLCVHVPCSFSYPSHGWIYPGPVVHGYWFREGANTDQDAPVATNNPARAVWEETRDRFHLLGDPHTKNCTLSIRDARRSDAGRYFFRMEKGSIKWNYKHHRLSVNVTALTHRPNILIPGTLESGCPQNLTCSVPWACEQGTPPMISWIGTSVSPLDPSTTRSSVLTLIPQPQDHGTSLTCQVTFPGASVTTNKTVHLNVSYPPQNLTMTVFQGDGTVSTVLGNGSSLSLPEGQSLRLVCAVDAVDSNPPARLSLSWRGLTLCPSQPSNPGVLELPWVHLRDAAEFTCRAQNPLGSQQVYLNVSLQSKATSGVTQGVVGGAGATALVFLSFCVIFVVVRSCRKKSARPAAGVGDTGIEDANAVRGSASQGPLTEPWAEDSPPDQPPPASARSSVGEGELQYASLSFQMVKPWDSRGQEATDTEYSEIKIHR

On to `Cc1nc2cc(=O)[nH]n2c(C)c1CC(=O)Nc1ccc2ccccc2n1`, for which the PXC50 in experiment [1] (BOTTOM 1.14070889, HILLSLOPE 1.278083227, MAX_EFFECT 56.52173913, TOP 100.0) is 4.1; in experiment [1] (MAX_EFFECT 23.76395534) it was less than 4; in experiment [1] (MAX_EFFECT 26.29558541), less than 4; in experiment [1] (MAX_EFFECT 33.33333333) it was less than 4; in experiment [1] (MAX_EFFECT 45.21452145), less than 4. Moreover, the Percent Effect is -3.58% in [2]; 5.26% in experiment [3]; -24.7% in experiment [4]; 6.53% in experiment [5]; 0.564% with Trypanosoma cruzi; -6.51% in experiment [6]. Moreover, the Percent Effect in experiment [7] is -1.34%; in the experiment listed under Homo sapiens, -15.5%; in experiment [8], 16.2%; in [9], 12.2%; in experiment [10] it was -1.37%.
Regarding `O=C(CC1=CCCCC1)NCCc1csc(N2CCCC2)n1`, the PXC50 was 4.26 in [1] (BOTTOM 3.701535951, HILLSLOPE 1.30756587, MAX_EFFECT 71.01449275, TOP 100.0); 4.32 in [1] (BOTTOM -1.141810122, HILLSLOPE 1.921557011, MAX_EFFECT 84.15841584, TOP 100.0); less than 4 in [1] (MAX_EFFECT 3.162055336); less than 4 in experiment [1] (MAX_EFFECT 8.571428571); less than 4 in [1] (MAX_EFFECT 50.53763441). Also, the Percent Effect in experiment [2] is -6.52%; in [3], -5.33%; in experiment [4], -0.418%; in experiment [5], 8.91%; in the experiment on Trypanosoma cruzi, 15.9%; in experiment [6], -1.56%. Further, the Percent Effect in experiment [7] was 25.3%; in the experiment listed under Homo sapiens it was -20.2%; in experiment [8] it was 23.5%; in experiment [9] it was 8.64%; in experiment [10], 33%.
